Among the data in PubChem BioAssay (NCI) are growth values, retold here.

This is part of a sample that, as a whole, favours compounds with a hit. Of some 83,000 tested, about 20% had one in any assay.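 A percent growth of 40 corresponds to 60% growth inhibition; 0 means no net growth; -100 means all cells died. Active threshold: below 10.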 A number with no mark means an inactive call. Activity calls are given as the source filed them.

Test in all cases: NCI-60 one-dose screen, 48 h (100 = growth as untreated, 0 = no growth, -100 = all killed)
The subject of experiment [1] is T-47D breast. As to conditions: 10 µM unless noted.
For experiment [2], the system named is BT-549 breast. Particulars: 10 µM unless noted.
The subject of experiment [3] is SW-620 colon. Particulars: 10 µM unless noted.
The test system of experiment [4] is MCF7 breast. Particulars: 10 µM unless noted.
In experiment [5] the test system is HCT-116 colon. Particulars: 10 µM unless noted.
Experiment [6] relates to HCC-2998 colon. Particulars: 10 µM.
Experiment [7] deals with KM12 colon. As to conditions: 10 µM unless noted.
The subject of experiment [8] is MDA-MB-435 melanoma. Particulars: 10 µM unless noted.

With `Cc1cc(-c2cc(O)ccc2Cl)cc2nnc(Nc3ccc(OCCN4CCCC4)cc3)nc12`, the growth is -47.8% (active) in experiment [1]; -50.7% (active) in experiment [2]; -74.8% (active) in experiment [3]; -54.4% (active) in experiment [4]; -57.5% (active) in experiment [5]; -72.6% (active) in experiment [6]. Further, the growth in experiment [7] is -76.2% (active).

For the compound `O=C(c1ccccc1)C(c1ccccc1)N1CCOCC1` (configuration not stated), the growth in experiment [1] is 98.8%; in experiment [2], 110%; in experiment [3], 103%; in experiment [4], 98.3%; in experiment [5] it was 102%; in experiment [6] it was 102%. For the same compound, in experiment [7], the growth was 99.1%.

`COc1ccc(C(=O)c2cc(OC)c(OC)c(OC)c2)cc1/C=C/C(=O)c1ccc(F)cc1`: the growth in experiment [1] was 67.3%; in experiment [2] it was 81.2%; in experiment [3], 9.38% (active); in experiment [4], 19.6%; in experiment [5] it was 1.33% (active); in experiment [6], 97.1%. The growth in experiment [7] was 39.8%.

Take `CCNCCNc1cc(-c2ccc(Cl)c(Cl)c2)c(C#N)c2nc3ccccc3n12`: the growth in experiment [1] was -60.8% (active); in experiment [2], -70.5% (active); in experiment [3] it was -67.3% (active); in experiment [4], -72% (active); in experiment [5], -87.3% (active); in experiment [6], -87.1% (active). Besides, in experiment [7], the growth is -86.6% (active).

Turning to `N#CC(C#N)=NO`, the growth was 102% in experiment [1]; 103% in experiment [2]; 100% in experiment [3]; 96.1% in experiment [4]; 92.5% in experiment [5]; 96.3% in experiment [6]. The growth in experiment [7] was 103%.

With `CC(C)OP(=O)(CCC(=O)c1c[nH]c2ccccc12)OC(C)C`, the growth in experiment [1] was 89.5%; in experiment [2], 117%; in experiment [3] it was 105%; in experiment [4], 100%; in experiment [5] it was 113%; in experiment [6], 97.3%. Further, the growth in experiment [7] is 99.9%.

In the case of `C/C(=N\NC(=O)Cn1c(-c2ccc(S(C)(=O)=O)cc2)nc2ccccc21)c1ccc(Cl)cc1`, the growth is 81.3% in experiment [1]; 85% in experiment [2]; 97.4% in experiment [8]; 101% in experiment [3]; 82.9% in experiment [4]; 106% in experiment [6]. The growth in experiment [7] was 95.6%.

`COc1cc2cc(NCc3ccc(Cl)cc3)nc(C)c2cc1OC`: the growth in experiment [1] was 47.1%; in experiment [2], 30.8%; in experiment [3] it was 19.3%; in experiment [4] it was 51.8%; in experiment [5] it was 8.8% (active); in experiment [6], 27.2%. For the same compound, the growth in experiment [7] is 37.2%.

As for `CCN(CCN(C)C)C(=O)CNCc1cc(C(N)=O)ccn1`, the growth in experiment [1] was 104%; in experiment [2], 102%; in experiment [3] it was 109%; in experiment [4], 96.1%; in experiment [5] it was 94.4%; in experiment [6] it was 94.2%. In addition, the growth in experiment [7] is 101%.

As for `O=C(O)c1ccc2c(c1)nc(Nc1cccc(Cl)c1)c1ccncc12`, the growth in experiment [1] was -22.1% (active); in experiment [2], -5.65% (active); in experiment [3], 6.63% (active); in experiment [4], 5.91% (active); in experiment [5], 3.79% (active); in experiment [6] it was 15.1%. For the same compound, the growth in experiment [7] is 11.5%.

Regarding `O=C(CNc1nnc(-c2ccc(Cl)cc2)o1)Nc1ccc(-c2nc3ccccc3s2)cc1`, the growth is 79.9% in experiment [1]; 87% in experiment [2]; 97.1% in experiment [8]; 110% in experiment [3]; 34.5% in experiment [4]; 93.5% in experiment [6]. The growth in experiment [7] is 97%.

Turning to `CNC(=O)c1cc(Oc2ccc3nc(NC(=O)Nc4ccc(Cl)c(C(F)(F)F)c4)sc3c2)ccn1`, the growth in experiment [1] is -2.44% (active); in experiment [2], 17.4%; in experiment [3], 21.5%; in experiment [4], 20.8%; in experiment [5], -22% (active); in experiment [6], 46.6%. In addition, the growth in experiment [7] was 29.8%.

For the compound `CN1CCC(COc2cnc(-c3cccc(Cn4nc(-c5cccc(C#N)c5)ccc4=O)c3)nc2)CC1`, the growth is -49.1% (active) in experiment [1]; 63.4% in experiment [2]; 45.6% in experiment [3]; 60.3% in experiment [4]; 22.5% in experiment [5]; 80.7% in experiment [6]. Also, in experiment [7], the growth was 33.7%.

Turning to `CO[C@@H](C)Cn1c(=O)n(C)c2cnc3ccc(-c4cncc(C(C)(C)O)c4)cc3c21`, the growth in experiment [1] is -21.9% (active); in experiment [2], -6.62% (active); in experiment [8], 0.636% (active); in experiment [3] it was 9.31% (active); in experiment [4], 6.25% (active); in experiment [7] it was 5.54% (active).
